From PubChem BioAssay (NCATS)
Records with an inconclusive call do not appear. Unmarked numbers belong to inactive results. Activity calls are given as the source filed them. The call rests on the fitted dose curve; in most records, active means well fitted cell-killing curve with a large enough effect; inconclusive means small, poorly fitted or top-dose-only effect, or effect the other way; inactive means no such curve, though single readings can be large or run the other way.

Assay: Quantitative High-Throughput drug screen in 47 multiple myeloma cell lines against the NCATS MIPE library collection: Delta47_JCRB cell viability assay (AID 1918925; further: nearly all actives have a fitted effect of over 45% in size;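 on viability (% of DMSO): 0% = media-only wells and 100% = DMSO-only wells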)
Details: Delta47 myeloma viability, CellTiter-Glo ATP, 48 h; series mostly up to 45.8 µM; viability (% of DMSO): at the top concentration
Method in brief: (§1)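 Inhibition of cell viability is measured here. Each line was plated at 500 cells per well, treated with MIPE 4.0 drugs, kept 48 hours at 37C, then assayed for ATP content by CellTiter-Glo luminescence.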
Potency means the concentration at half of the fitted maximal effect.

SMILES	Potency	viability (% of DMSO)
Cc1cc(Nc2nc(N[C@@H](C)c3ccc(F)cc3)c(C#N)cc2F)n[nH]1	2.96 µM (active)	–
COc1cccc(-c2ccc(NC(=O)C3=C(C(=O)O)CCC3)c(F)c2)c1	–	134%
CC(C)c1cc(-c2n[nH]c(=O)n2-c2ccc3c(ccn3C)c2)c(O)cc1O	0.0332 µM (active)	–
Nc1nccc(Oc2ccc(NC(=O)c3c[nH]cc(-c4ccc(F)cc4)c3=O)cc2F)c1Cl	16.6 µM (active)	–
CCNC(=O)Nc1ccc2ncc(Nc3ccc(C)cc3)nc2n1	3.32 µM (active)	–
Cc1cn2cc(C(=O)N(C)CCO)cc(N[C@@H]3CCOc4cccc(C)c43)c2n1	–	120%
C=CC(=O)Nc1cccc(Oc2nc(Nc3ccc(N4CCN(C)CC4)cc3OC)ncc2Cl)c1	0.0296 µM (active)	–
CN(C)CC(C)(C)CNc1nn2c(-c3ccccc3)nnc2cc1C1CCC1	13.2 µM (active)	–
NC(=O)c1c(OCc2c(F)cc(Br)cc2F)nsc1NC(=O)NCCCCN1CCCC1	7.43 µM (active)	–
CC1(C)CC(=O)c2c(C(F)(F)F)nn(-c3ccc(C(N)=O)c(NC4CCC(OC(=O)CN)CC4)c3)c2C1 (stereo not drawn)	0.166 µM (active)	–
C=CC(=O)Nc1cccc(Oc2nc(Nc3ccc(N4CCN(C)CC4)cc3)ncc2Cl)c1	1.87 µM (active)	–
OCc1ccc(-c2ccc(-c3ccc(CO)s3)o2)s1	20.9 µM (active)	–
CC1(C)CCC(c2ccc(Cl)cc2)=C(CN2CCN(c3ccc(C(=O)NS(=O)(=O)c4ccc(N[C@H](CCN5CCOCC5)CSc5ccccc5)c(S(=O)(=O)C(F)(F)F)c4)cc3)CC2)C1	7.43 µM (active)	–
COc1cc2c(Nc3ccc(NC(=O)c4ccccc4)cc3)ncnc2cc1OCCCN1CCOCC1	8.33 µM (active)	–
NCC(=O)Nc1ccc(-n2nc(C(F)(F)F)cc2-c2ccc3c(ccc4ccccc43)c2)cc1	18.7 µM (active)	–
O=C(O)CCCc1c[nH]c2ccccc12	–	112%
C[C@]1(CO)CN(c2cc(C(=O)Nc3ccc4c(c3)-c3c(c(C(N)=O)nn3-c3ccc(F)cc3)CC4)c(Cl)cn2)C[C@@]1(C)CO	9.35 µM (active)	–
NC1(Cc2ccc(Cl)cc2)CCN(c2ncnc3[nH]ccc23)CC1	0.935 µM (active)	–
CCCNC(=O)Nc1ccc(Oc2ncnc3cc(OC)c(OC)cc23)cc1Cl	–	102%

Assay: Quantitative High-Throughput drug screen in 47 multiple myeloma cell lines against the NCATS MIPE library collection: EJM_DSMZ cell viability assay (AID 1918926; further: nearly all actives have a fitted effect of over 30% in size;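 on viability, % of control: 100% = DMSO-only wells and 0% = media-only wells without cells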)
Details: EJM myeloma cell viability, CellTiter-Glo ATP, 48 h; series mostly up to 45.8 µM; viability, % of control: at the top concentration
Method in brief: as §1

SMILES	Potency	viability, % of control
Cc1cc(Nc2nc(N[C@@H](C)c3ccc(F)cc3)c(C#N)cc2F)n[nH]1	16.6 µM (active)	–
COc1cccc(-c2ccc(NC(=O)C3=C(C(=O)O)CCC3)c(F)c2)c1	–	95.7%
CC(C)Nc1cc(C(F)(F)F)cc2nc(NC(=O)c3cccnc3)nn12	14.8 µM (active)	–
Nc1nccc(Oc2ccc(NC(=O)c3c[nH]cc(-c4ccc(F)cc4)c3=O)cc2F)c1Cl	5.9 µM (active)	–
COc1cc(-c2nn(C3CCC(N4CCN(C(C)=O)CC4)CC3)c3ncnc(N)c23)ccc1NC(=O)c1cc2ccccc2n1C (stereo not drawn)	20.9 µM (active)	–
Clc1cccc(-c2nnnn2Cc2cccnc2)c1Cl	–	83.3%
CC(C)(C)c1cc(NC(=O)Nc2ccc(-c3cn4c(n3)sc3cc(OCCN5CCOCC5)ccc34)cc2)no1	18.7 µM (active)	–
Cn1c(=O)n(-c2ccc(C(C)(C)C#N)cc2)c2c3cc(-c4cnc5ccccc5c4)ccc3ncc21	0.833 µM (active)	–
NC(=O)c1c(OCc2c(F)cc(Br)cc2F)nsc1NC(=O)NCCCCN1CCCC1	20.9 µM (active)	–
C=CC(=O)Nc1cccc(Oc2nc(Nc3ccc(N4CCN(C)CC4)cc3)ncc2Cl)c1	23.5 µM (active)	–
Nc1cccc(-c2cc3c(Oc4cccc(O)c4)ncnc3[nH]2)c1	16.6 µM (active)	–
OCc1ccc(-c2ccc(-c3ccc(CO)s3)o2)s1	11.8 µM (active)	–
Clc1ccc2ncc(-c3cccc(NC4CNC4)n3)n2c1	18.7 µM (active)	–
CC1(C)CCC(c2ccc(Cl)cc2)=C(CN2CCN(c3ccc(C(=O)NS(=O)(=O)c4ccc(N[C@H](CCN5CCOCC5)CSc5ccccc5)c(S(=O)(=O)C(F)(F)F)c4)cc3)CC2)C1	8.33 µM (active)	–
Clc1cccc(-n2nnnc2NCc2ccccc2Oc2ccccn2)c1Cl	–	96.2%
NCC(=O)Nc1ccc(-n2nc(C(F)(F)F)cc2-c2ccc3c(ccc4ccccc43)c2)cc1	23.5 µM (active)	–
NC(=O)c1cccc2cn(-c3ccc([C@@H]4CCCNC4)cc3)nc12	–	98.6%
C1Cc2[nH]nc(-c3nn[nH]n3)c2C1	–	121%
O=C(O)CCCc1c[nH]c2ccccc12	–	99.4%
CCCNC(=O)Nc1ccc(Oc2ncnc3cc(OC)c(OC)cc23)cc1Cl	–	90.5%

Assay: Quantitative High-Throughput drug screen in 47 multiple myeloma cell lines against the NCATS MIPE library collection: AMO1_DSMZ cell viability assay (AID 1918927; further: nearly all actives have a fitted effect of over 30% in size;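 on viability, % of DMSO: 100% = DMSO only wells and 0% = cell-free media only wells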)
Details: AMO1 myeloma cells viability, CellTiter-Glo ATP luminescence, 48 h; series mostly up to 45.8 µM; viability, % of DMSO: at the top concentration
Method in brief: as §1

SMILES	Potency	viability, % of DMSO
Cc1cc(Nc2nc(N[C@@H](C)c3ccc(F)cc3)c(C#N)cc2F)n[nH]1	0.235 µM (active)	–
COc1cccc(-c2ccc(NC(=O)C3=C(C(=O)O)CCC3)c(F)c2)c1	6.62 µM (active)	–
CC(C)c1cc(-c2n[nH]c(=O)n2-c2ccc3c(ccn3C)c2)c(O)cc1O	0.0296 µM (active)	–
Nc1nccc(Oc2ccc(NC(=O)c3c[nH]cc(-c4ccc(F)cc4)c3=O)cc2F)c1Cl	2.35 µM (active)	–
CNC(=O)c1ccc(-c2cnc3ncc(Cc4ccc5ncccc5c4)n3n2)cc1F	–	96.5%
CCNC(=O)Nc1ccc2ncc(Nc3ccc(C)cc3)nc2n1	2.35 µM (active)	–
CN(C)CC(C)(C)CNc1nn2c(-c3ccccc3)nnc2cc1C1CCC1	2.96 µM (active)	–
C=CC(=O)Nc1cccc(Oc2nc(Nc3ccc(N4CCN(C)CC4)cc3)ncc2Cl)c1	5.26 µM (active)	–
C[C@]12CC[C@H](O)CC1=CCC1C2CC[C@]2(C)C(n3cnc4ccccc43)=CCC12 (stereo partly drawn)	–	97.4%
Clc1ccc2ncc(-c3cccc(NC4CNC4)n3)n2c1	4.69 µM (active)	–
CC1(C)CCC(c2ccc(Cl)cc2)=C(CN2CCN(c3ccc(C(=O)NS(=O)(=O)c4ccc(N[C@H](CCN5CCOCC5)CSc5ccccc5)c(S(=O)(=O)C(F)(F)F)c4)cc3)CC2)C1	3.72 µM (active)	–
NCC(=O)Nc1ccc(-n2nc(C(F)(F)F)cc2-c2ccc3c(ccc4ccccc43)c2)cc1	0.0662 µM (active)	–
C1Cc2[nH]nc(-c3nn[nH]n3)c2C1	–	130%
NC1(Cc2ccc(Cl)cc2)CCN(c2ncnc3[nH]ccc23)CC1	2.09 µM (active)	–
